# Assay results reported in PubChem BioAssay (EPA / NIEHS).
# Values joined by “and” are separate entries in the source; they are usually repeats but may differ in a detail not shown here. Identical values can stand only once. Some structures have more than one record in an assay (separate samples or runs), and their calls can disagree. Active and inactive are the calls of the source. Rule for the calls: active = hit-call score of the fitted dose curve at least 0.9, where 1 is the maximum; inactive = score below 0.9.
# Assay: BSK_BF4T_SRB: Viability Assessment in the BioMAP Diversity Plus: BF4T Assay (AID 2284274)
# Details: primary human bronchial epithelial cells with fibroblasts
# Experimental: BSK_BF4T is a cell-based, multiplexed-readout assay that uses bronchial epithelial cells and dermal fibroblasts, a human vascular primary cell, with measurements taken at 24 hours after chemical dosing in a microplate: 96-well plate.BSK_BF4T_SRB is an assay component measured in the BSK_BF4T assay. It measures 0.1% sulforhodamine related to cell death using Sulforhodamine staining technology.Data from the assay component BSK_BF4T_SRB was analyzed at the endpoint, BSK_BF4T_SRB, in the positive analysis fitting direction relative to DMSO as the negative control and baseline of activity. Using a type of viability reporter, gain or loss-of-signal activity can be used to understand protein changes. To generalize the intended target to other relatable targets, this assay endpoint is annotated to the 'cell morphology' intended target family, where the subfamily is 'cell conformation'.
# The levels of cell surface (or secreted, indicated by the prefix "s") biomarker endpoints were measured by ELISA. Overt cytotoxicity to cells in confluent adherent cultures (all systems other than the BT system) was assessed by measuring total protein levels using sulforhodamine B (SRB) staining in parallel cultures at the time of biomarker measurements, indicated as SRB endpoints. For proliferation assays for adherent cell types, individual cell types are cultured at sub-confluence and relative cell numbers quantified by SRB staining at time points optimized for each system (48 h: 3C and CASM3C systems; 72 h: BT and HDF3CGF systems; 96 h: SAg system). SRB was performed by staining cells with 0.1% SRB after fixation with 10% TCA and reading wells at 560 nm.Viability and proliferation of PBMC (T cells) was quantified by Alamar Blue reduction for the SAg and BT systems. For PBMC viability (referred to as PBMC Cytotoxicity within the assay endpoint names), cells were plated (75,000/well in a 96-well plate) and then chemical samples added for 1 h before addition of activators, SEB and TSST-1 (20 ng/mL final concentration each). Cells were incubated for 90 h. Then, Alamar Blue (20 uL/well) (Invitrogen, Cat DAL1100) was added for 6 h, and the plates were read with a fluorescence microplate reader at 546/580 nm (excitation/emission). For PBMC proliferation, cells were plated and activated as above but incubated for only 16 h prior to addition of Alamar Blue. Plates were read after 6 h.
SMILES,outcome,AC50
C=C(C)C(=O)OCCC(F)(F)C(F)(F)C(F)(F)C(F)(F)C(F)(C(F)(F)F)C(F)(F)F,inactive,–
FC(F)(I)C(F)(F)C(F)(F)C(F)(F)I,–,51.3 µM (active) and 50.7 µM (active) and 46.5 µM (active)
C=CC(F)(F)C(F)(F)C(F)(F)C(F)(F)C(F)(F)C(F)(F)C(F)(F)C(F)(F)C=C,inactive,–
C=C(C)C(=O)OCC(F)(F)C(F)(F)C(F)(F)F,inactive,–
O=C(O)C(F)(F)C(F)(F)OC(F)(F)F,inactive,–
CCO[Si](CCC(F)(F)C(F)(F)C(F)(F)C(F)(F)C(F)(F)C(F)(F)F)(OCC)OCC,inactive,–
FC(F)(F)C(F)(F)C(F)(F)C(F)(F)C(F)(F)C(F)(F)C(F)(F)C(F)(F)CCS,inactive,–
C=CC(=O)OCC(F)(F)C(F)(F)C(F)(F)C(F)(F)C(F)(F)C(F)(F)C(F)(F)F,inactive,–
OCC(F)(F)C(F)(F)C(F)(F)C(F)(F)C(F)(F)C(F)(F)F,inactive,–
FC(F)(F)C(F)(F)C(F)(F)C(F)(F)C(F)(F)C(F)(F)C(F)(F)Br,inactive,–
OCCCC(F)(F)C(F)(F)C(F)(F)C(F)(F)C(F)(F)C(F)(F)C(F)(F)F,–,51 µM (active) and 53.6 µM (active)
COC(=O)CCC(F)(F)C(F)(F)C(F)(F)C(F)(F)F,inactive,–
OCC(F)(F)C(F)(F)C(F)(F)F,inactive,–
FC(F)(F)C(F)(F)C(F)(F)C(F)(F)C(F)(F)C(F)(F)C(F)(F)I,inactive,–
O=C(O)C(F)(OC(F)(F)C(F)(OC(F)(F)C(F)(OC(F)(F)C(F)(F)C(F)(F)F)C(F)(F)F)C(F)(F)F)C(F)(F)F (stereo not given),inactive,–
C=CC(=O)OCC(F)(F)C(F)(F)C(F)(F)C(F)(F)COC(=O)C=C,inactive,–
CC(C)(C)C(=O)CC(=O)C(F)(F)C(F)(F)C(F)(F)F,inactive,–
O=C(Cl)C(F)(F)C(F)(F)C(F)(F)C(F)(F)C(F)(F)C(F)(F)C(F)(F)C(F)(F)F,inactive,30 µM (active) and 50.1 µM (active)
Cc1ccc(S(=O)(=O)OCC(F)(F)C(F)(F)C(F)(F)C(F)(F)C(F)(F)C(F)F)cc1,inactive,–
O=C(CC(=O)C(F)(F)C(F)(F)F)C(F)(F)F,inactive,–

SMILES,outcome,AC50
OCC(F)(F)C(F)(F)C(F)(F)C(F)(F)C(F)(F)C(F)F,inactive,–
FC(F)(Br)C(F)(F)C(F)(F)C(F)(F)C(F)(F)C(F)(F)Br,inactive,–
FC(F)(F)C(F)(F)C(F)(F)N(C(F)(F)C(F)(F)C(F)(F)F)C(F)(F)C(F)(F)C(F)(F)F,inactive,–
O=C(O)C(F)(F)C(F)(F)F,inactive,–
O=C(O)C(F)(F)C(F)(F)C(F)(F)C(F)(F)C(F)(F)C(F)(F)C(F)(F)C(F)(F)C(F)(F)C(F)(F)C(F)(F)C(F)(F)F,inactive,–
O=C(O)C(F)(F)C(F)(F)C(F)F,inactive,–
FC(F)(F)C(F)(F)C(F)(F)C(F)(F)C(F)(F)C(F)(F)C(F)(F)C(F)(F)F,inactive,–
O=C(O)C=C(C(F)(F)F)C(F)(F)F,inactive,–
FC(F)(F)C(F)(F)C(F)(F)C(F)(F)CCI,inactive,–
O=S(=O)(OCCOC(F)(F)F)C(F)(F)F,inactive,–
FC(F)(F)C(F)(F)C(F)(F)CI,inactive,–
C=CC(F)(F)C(F)(F)C(F)(F)C(F)(F)C(F)(F)C(F)(F)C(F)(F)C(F)(F)F,inactive,–
O=C(O)C(F)(F)C(F)(F)C(F)(F)C(F)(F)C(F)(F)C(F)(F)C(F)(F)C(F)(F)C(F)(F)C(F)F,–,41.7 µM (active) and 40.8 µM (active)
O=P(O)(O)OCCC(F)(F)C(F)(F)C(F)(F)C(F)(F)C(F)(F)C(F)(F)F,inactive,–
OCCCC(F)(F)C(F)(F)C(F)(F)F,inactive,–
OCC(F)(F)C(F)(F)C(F)(F)C(F)F,inactive,–
N=C(N)C(F)(F)C(F)(F)C(F)(F)C(F)(F)C(F)(F)C(F)(F)C(F)(F)F,inactive,–
O=C(O)C(F)(F)C(F)(F)C(F)(F)F,inactive,–
O=C(O)C(F)(F)C(F)(F)C(F)(F)C(F)(F)F,inactive,–
